Assay results reported in PMC12820563, “FoxP3 forms a head-to-head dimer in vivo and stabilizes its multimerization on adjacent microsatellites”.
The full ranking holds about 16,000 sequences; the median of “rpm ratio (pull-down/input)” is about 0.94, and the highest 2% start at about 1.7. The list comes from a sample in which the highest values are over-represented; it also holds similar and randomly drawn sequences.

The sequences below were run against T1, MBP-FoxP1dN (Mus musculus, UniProt P58462 326-579) (assay: PD-seq (MBP pull-down with sequencing); 20 mM Tris-HCl pH 7.5, 100 mM NaCl, 1.5 mM MgCl2, 0.4 uM protein, 0.1 uM dsDNA library, 30 min, room temperature, amylose pull-down; high values mean tight binding). Details: protein: recombinant; tags: His6-MBP; chain copies: 2; dsDNA, one strand shown.
T1 sequence: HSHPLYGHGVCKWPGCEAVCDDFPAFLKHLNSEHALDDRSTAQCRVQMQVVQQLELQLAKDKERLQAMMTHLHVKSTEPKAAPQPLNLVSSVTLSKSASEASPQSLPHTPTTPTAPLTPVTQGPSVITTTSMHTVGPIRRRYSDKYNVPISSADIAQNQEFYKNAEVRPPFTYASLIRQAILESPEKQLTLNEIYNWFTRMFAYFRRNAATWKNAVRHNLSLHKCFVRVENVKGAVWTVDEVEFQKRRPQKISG
Summary of the method: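 A fragment of mouse FoxP3 or FoxP1 without its N-terminus, carrying a His6-MBP tag and produced in E. coli, was combined at 0.4 µM with a 0.1 µM degenerate double-stranded DNA library filled in with Klenow. The mixture sat for 30 min at room temperature in Tris pH 7.5 buffer containing NaCl and MgCl2. Protein–DNA complexes were captured on amylose resin, washed three times, and the DNA was freed with proteinase K, barcoded by PCR and sequenced on Illumina. Binding is expressed as reads-per-million enrichment of pull-down over input, with replicates pooled.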
With “GATGATTGTTCTCCCAGCTGATGAATTTGGTTAGTCGAGTAAACAAATTTTCCTAATCTTTCTGTTCAAGCGCCATCTAC” the binding signal was 0.953 RPM ratio (pull-down/input). “GATGATTGTTCTCCCAGCTGATGAATTCATCGCCTCGAGTAAACAAATTTTCCTAATCTTTCTGTTCAAGCGCCATCTAC” was tested, and the binding signal was 0.873 RPM ratio (pull-down/input). With “GATGATTGTTCTCCCAGCTGATGAATTATCTAAATCGAGTAAACAAATTTTCCTAATCTTTCTGTTCAAGCGCCATCTAC” the binding signal was 1.18 RPM ratio (pull-down/input). With “GATGATTGTTCTCCCAGCTGATGAATTGTACTCATCGAGTAAACAAATTTTCCTAATCTTTCTGTTCAAGCGCCATCTAC” the binding signal was 1.04 RPM ratio (pull-down/input). In the case of “GATGATTGTTCTCCCAGCTGATGAATTAAGTTGATCGAGTAAACAAATTTTCCTAATCTTTCTGTTCAAGCGCCATCTAC”, the binding signal is reported as 1.17 RPM ratio (pull-down/input). “GATGATTGTTCTCCCAGCTGATGAATTACGTCGCTCGAGTAAACAAATTTTCCTAATCTTTCTGTTCAAGCGCCATCTAC” was tested, and the binding signal was 1.02 RPM ratio (pull-down/input). For “GATGATTGTTCTCCCAGCTGATGAATTACCGCGCTCGAGTAAACAAATTTTCCTAATCTTTCTGTTCAAGCGCCATCTAC”, the binding signal was 0.948 RPM ratio (pull-down/input). With “GATGATTGTTCTCCCAGCTGATGAATTTCCCCATTCGAGTAAACAAATTTTCCTAATCTTTCTGTTCAAGCGCCATCTAC” the binding signal was 0.898 RPM ratio (pull-down/input). For “GATGATTGTTCTCCCAGCTGATGAATTTTATGTGTCGAGTAAACAAATTTTCCTAATCTTTCTGTTCAAGCGCCATCTAC”, the binding signal was 1.13 RPM ratio (pull-down/input). “GATGATTGTTCTCCCAGCTGATGAATTGATTATGTCGAGTAAACAAATTTTCCTAATCTTTCTGTTCAAGCGCCATCTAC” was tested, and the binding signal was 1.31 RPM ratio (pull-down/input). In the case of “GATGATTGTTCTCCCAGCTGATGAATTAGCCGTTTCGAGTAAACAAATTTTCCTAATCTTTCTGTTCAAGCGCCATCTAC”, the binding signal is reported as 0.852 RPM ratio (pull-down/input). “GATGATTGTTCTCCCAGCTGATGAATTGCTGATTTCGAGTAAACAAATTTTCCTAATCTTTCTGTTCAAGCGCCATCTAC” was tested, and the binding signal was 1.31 RPM ratio (pull-down/input). In the case of “GATGATTGTTCTCCCAGCTGATGAATTTCTTTGCTCGAGTAAACAAATTTTCCTAATCTTTCTGTTCAAGCGCCATCTAC”, the binding signal is reported as 0.931 RPM ratio (pull-down/input). In the case of “GATGATTGTTCTCCCAGCTGATGAATTGATTATATCGAGTAAACAAATTTTCCTAATCTTTCTGTTCAAGCGCCATCTAC”, the binding signal is reported as 1.26 RPM ratio (pull-down/input). With “GATGATTGTTCTCCCAGCTGATGAATTCCTATTTTCGAGTAAACAAATTTTCCTAATCTTTCTGTTCAAGCGCCATCTAC” the binding signal was 1.86 RPM ratio (pull-down/input). With “GATGATTGTTCTCCCAGCTGATGAATTTGTCTATTCGAGTAAACAAATTTTCCTAATCTTTCTGTTCAAGCGCCATCTAC” the binding signal was 1.28 RPM ratio (pull-down/input). For “GATGATTGTTCTCCCAGCTGATGAATTCATCGGATCGAGTAAACAAATTTTCCTAATCTTTCTGTTCAAGCGCCATCTAC”, the binding signal was 0.838 RPM ratio (pull-down/input). “GATGATTGTTCTCCCAGCTGATGAATTGTCGCTGTCGAGTAAACAAATTTTCCTAATCTTTCTGTTCAAGCGCCATCTAC” was tested, and the binding signal was 1.02 RPM ratio (pull-down/input). With “GATGATTGTTCTCCCAGCTGATGAATTGTCTTCTTCGAGTAAACAAATTTTCCTAATCTTTCTGTTCAAGCGCCATCTAC” the binding signal was 1.05 RPM ratio (pull-down/input). In the case of “GATGATTGTTCTCCCAGCTGATGAATTTTATTTCTCGAGTAAACAAATTTTCCTAATCTTTCTGTTCAAGCGCCATCTAC”, the binding signal is reported as 1.16 RPM ratio (pull-down/input). For “GATGATTGTTCTCCCAGCTGATGAATTCGCGCAGTCGAGTAAACAAATTTTCCTAATCTTTCTGTTCAAGCGCCATCTAC”, the binding signal was 0.818 RPM ratio (pull-down/input). With “GATGATTGTTCTCCCAGCTGATGAATTCTGACTTTCGAGTAAACAAATTTTCCTAATCTTTCTGTTCAAGCGCCATCTAC” the binding signal was 0.897 RPM ratio (pull-down/input). For “GATGATTGTTCTCCCAGCTGATGAATTTCTGTTGTCGAGTAAACAAATTTTCCTAATCTTTCTGTTCAAGCGCCATCTAC”, the binding signal was 2.16 RPM ratio (pull-down/input). “GATGATTGTTCTCCCAGCTGATGAATTATTGTGATCGAGTAAACAAATTTTCCTAATCTTTCTGTTCAAGCGCCATCTAC” was tested, and the binding signal was 1.76 RPM ratio (pull-down/input). In the case of “GATGATTGTTCTCCCAGCTGATGAATTTTATAGGTCGAGTAAACAAATTTTCCTAATCTTTCTGTTCAAGCGCCATCTAC”, the binding signal is reported as 0.796 RPM ratio (pull-down/input). With “GATGATTGTTCTCCCAGCTGATGAATTAATCTAATCGAGTAAACAAATTTTCCTAATCTTTCTGTTCAAGCGCCATCTAC” the binding signal was 1.1 RPM ratio (pull-down/input). With “GATGATTGTTCTCCCAGCTGATGAATTGTTATTGTCGAGTAAACAAATTTTCCTAATCTTTCTGTTCAAGCGCCATCTAC” the binding signal was 3.45 RPM ratio (pull-down/input). For “GATGATTGTTCTCCCAGCTGATGAATTACTTTGGTCGAGTAAACAAATTTTCCTAATCTTTCTGTTCAAGCGCCATCTAC”, the binding signal was 0.952 RPM ratio (pull-down/input). In the case of “GATGATTGTTCTCCCAGCTGATGAATTGTGTTTGTCGAGTAAACAAATTTTCCTAATCTTTCTGTTCAAGCGCCATCTAC”, the binding signal is reported as 2.8 RPM ratio (pull-down/input). “GATGATTGTTCTCCCAGCTGATGAATTTTTGAGATCGAGTAAACAAATTTTCCTAATCTTTCTGTTCAAGCGCCATCTAC” was tested, and the binding signal was 0.928 RPM ratio (pull-down/input). With “GATGATTGTTCTCCCAGCTGATGAATTAGCAACTTCGAGTAAACAAATTTTCCTAATCTTTCTGTTCAAGCGCCATCTAC” the binding signal was 1.12 RPM ratio (pull-down/input). “GATGATTGTTCTCCCAGCTGATGAATTGGTTTTATCGAGTAAACAAATTTTCCTAATCTTTCTGTTCAAGCGCCATCTAC” was tested, and the binding signal was 1.14 RPM ratio (pull-down/input). In the case of “GATGATTGTTCTCCCAGCTGATGAATTATTACGTTCGAGTAAACAAATTTTCCTAATCTTTCTGTTCAAGCGCCATCTAC”, the binding signal is reported as 1.21 RPM ratio (pull-down/input). For “GATGATTGTTCTCCCAGCTGATGAATTGAAAGCATCGAGTAAACAAATTTTCCTAATCTTTCTGTTCAAGCGCCATCTAC”, the binding signal was 1.2 RPM ratio (pull-down/input). In the case of “GATGATTGTTCTCCCAGCTGATGAATTATTTCCTTCGAGTAAACAAATTTTCCTAATCTTTCTGTTCAAGCGCCATCTAC”, the binding signal is reported as 1.04 RPM ratio (pull-down/input). “GATGATTGTTCTCCCAGCTGATGAATTAAATCACTCGAGTAAACAAATTTTCCTAATCTTTCTGTTCAAGCGCCATCTAC” was tested, and the binding signal was 1.09 RPM ratio (pull-down/input).
